Screening data deposited in PubChem by The Scripps Research Institute Molecular Screening Center.
Sampled rows, rich in hits. Any-hit rate of the full collection: about 3.5%.
MITF primary – inhibitors of human MITF; AID 1259374; inhibition, % at 2.6 µM; AlphaScreen MITF homodimerization, bead proximity signal; 650,000 tested, 0.91% active; in the data active = inhibition above about 50%
Target sequence (O75030 whole entry, looked up): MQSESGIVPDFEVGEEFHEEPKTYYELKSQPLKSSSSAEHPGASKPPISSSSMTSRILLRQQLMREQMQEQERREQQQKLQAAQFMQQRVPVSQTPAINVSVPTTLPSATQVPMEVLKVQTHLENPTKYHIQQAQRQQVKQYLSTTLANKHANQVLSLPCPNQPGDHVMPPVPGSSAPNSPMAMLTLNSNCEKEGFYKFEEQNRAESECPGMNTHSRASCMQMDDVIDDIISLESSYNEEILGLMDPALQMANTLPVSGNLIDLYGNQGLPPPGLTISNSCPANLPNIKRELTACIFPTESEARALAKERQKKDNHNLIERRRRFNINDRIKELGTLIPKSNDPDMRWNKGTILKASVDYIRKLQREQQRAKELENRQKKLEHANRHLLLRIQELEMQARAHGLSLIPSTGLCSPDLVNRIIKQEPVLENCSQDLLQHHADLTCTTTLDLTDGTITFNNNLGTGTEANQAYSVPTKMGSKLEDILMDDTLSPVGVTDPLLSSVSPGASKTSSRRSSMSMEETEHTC
TEAD-YAP inh – TEAD-YAP interaction inhibition; 640,000 tested, 1.4% active; HEK-TIYL cells, TEAD-Gal4/YAP UAS-luciferase luminescence; inhibition, % at 9.12 µM; in the data active = inhibition above about 32%
GPR151 activ – human GPR151 activation. activation, % at 11.2 µM. PathHunter beta-arrestin GPR151 cells, luminescence. Q8TDV0. 650,000 tested, 1% active. AID 1508602; in the data active = activation above about 4.9%
FBW7 activator – human FBW7 E3 ligase activation, primary screen. AID 1259310. normalized activity (activation), % at 26.1 µM. 650,000 tested, 0.13% active. AlphaScreen FBW7–phospho-cyclin E peptide binding, activator screen; in the data active = normalized activity above about 1.9%;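 note: purified mutant Fbw7 with reduced substrate affinity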
Each line names hits and unclear results; the compound was inactive in the other large screens; ! = not active in a repeat.

CCOC(=O)C1CCN(C(=O)COCC(=O)N2CCC(C(=O)OCC)CC2)CC1	none
O=C1CC(c2ccc3c(c2)OCO3)Sc2nc3ccccc3n21 (centres undefined)	TEAD-YAP inh 75.7
COc1ccc(-n2nc3ccc(NC(=O)c4cc(Br)ccc4OC)cc3n2)cc1	none
Cc1cnc(Nc2ccc(N3CCOCC3)cc2)nc1Nc1ccccc1C(N)=O	TEAD-YAP inh 93
c1ccc(-c2cn3c4c(sc3n2)CCCC4)cc1	TEAD-YAP inh 85.5
CN(C(=O)c1cccc2ncccc12)c1nc2c(s1)CCc1occc1-2	FBW7 activator 7.5
CCOc1ccc2cc(-c3ccccn3)c(=N)oc2c1	TEAD-YAP inh 59
O=C(/C=C/c1ccc([N+](=O)[O-])cc1)Nc1cccc(C(=O)c2ccc(F)cc2)c1	TEAD-YAP inh 38
CCCN1C(=O)/C(=C2/C(=O)N(C)c3ccccc32)SC1=S	none
O=S(=O)(c1ccc2oc3ccccc3c2c1)N1CCCc2ccccc21	TEAD-YAP inh 59.2
COc1c(C)cc(S(=O)(=O)NCC(c2ccsc2)N2CCCC2)cc1C (centres undefined)	none
Cc1ccc(NC(=O)CN(c2cccc(C)c2C)S(C)(=O)=O)c(C)c1	none
CC(=O)Nc1cc(F)cc(-c2ccnc(Nc3ccc(-n4nc(C)nc4C)cc3)n2)c1	TEAD-YAP inh 45
CC1(C)Oc2ccc(C(=O)NC3CCCCC3)cc2N(CC(=O)N2CCCCC2)C1=O	none
CCOC(=O)CSc1c[n+]2c(n1C)CCC2	none
COc1ccc(C2(C(=O)NC(C)c3nc(-c4cccnc4)n[nH]3)CC2)cc1 (centres undefined)	TEAD-YAP inh 50.8
CCOc1ccc(NC(=O)C2=C(C)NC(=O)NC2c2ccc(Cl)cc2Cl)cc1 (centres undefined)	TEAD-YAP inh 40
CCOC(=O)c1cc(CC)sc1NC(=O)c1cc2ccccc2cc1NS(=O)(=O)c1ccc(C)cc1	none
O=C(c1sccc1-n1cccc1)N1CCCC1	none
C=CCc1cccc(C)c1OCCCN1CCN(C)CC1	none
c1cc(-c2ccc3cnc(Nc4ccc(-n5cnc(N6CCOCC6)n5)cc4)nc3c2)c[nH]1	TEAD-YAP inh 53
COc1ccccc1C(NC(=O)C(C)C)c1ccc2cccnc2c1O (centres undefined)	TEAD-YAP inh 73
Cc1ccc(OCCN2CCNCC2)c([N+](=O)[O-])c1	none
c1ccc(CNc2ncnc3c2cnn3-c2ccccc2)cc1	none
O=C(N/N=C/c1cc(Cl)ccc1O)c1cncc(Br)c1	MITF primary 63
COc1ccc2cc3c(N)nn(C(=O)c4ccncc4)c3nc2c1	none
O=C(CSc1nc2ccccc2c(=O)n1-c1ccc(Cl)cc1)c1cccs1	none
CCN(C(=O)CCNC(=O)Cn1cnc2ccccc2c1=O)c1cccc(C(F)(F)F)c1	none
Cc1ccc(C)c(N2CCN(C(=O)c3ccc(S(=O)(=O)c4ccc(F)cc4)c([N+](=O)[O-])c3)CC2)c1	TEAD-YAP inh 44
COc1ccccc1/C=N/NC(=O)c1ccc(NC(=O)c2ccc(F)cc2)cc1	none
CCn1c(SCC(=O)Nc2ccc(C)cc2)nnc1-c1ccccc1N	none
O=[N+]([O-])c1ccc(N2CCN(c3ccc([N+](=O)[O-])c4cccnc34)CC2)cc1	FBW7 activator 2.3
OCCCNc1ccc2ncc(-c3ccc4c(c3)OCO4)n2n1	TEAD-YAP inh 61.0
CN(C)CCNC(=O)C(=O)NCC(c1ccco1)S(=O)(=O)c1cccs1 (centres undefined)	none
Cc1nc(SCc2ccc(Br)cc2)n[nH]1	TEAD-YAP inh 33
Cc1onc(-c2ccccc2Cl)c1C(=O)NC(CC(C)C)C(=O)O (centres undefined)	none
Cc1ccnc(NC(c2cccnc2)c2ccc3ccc(C)nc3c2O)c1 (centres undefined)	none
CC(=O)c1ccc(S(=O)(=O)NCCC(C)C)cc1	none
COc1cc([N+](=O)[O-])ccc1NC(=S)NC(=O)c1cc(OC)c(OC)c(OC)c1	none
O=C(/C=C/c1ccco1)NC(=S)Nc1ccc(NC(=O)c2ccco2)cc1	TEAD-YAP inh 69
c1ccc(-c2cnc(SCCN3CCOCC3)n2CC2CCCO2)cc1 (centres undefined)	MITF primary 57
Cc1ccc(C(=O)Nc2ccc(O)cc2C(=O)O)cc1	none
Cc1ncn(-c2ccc(Nc3nccc(Nc4cccc(N)c4)n3)cc2)n1	TEAD-YAP inh 35
S=C(c1cn(CCOc2ccccc2)c2ccccc12)N1CCCC1	none
COc1ccc(Nc2nccc(-c3cncc(N4CCOCC4)c3)n2)cc1OC	TEAD-YAP inh 47
c1ccc(CN2CCC(Nc3nc(Nc4ccc(N5CCOCC5)cc4)c4ncn(-c5ccsc5)c4n3)CC2)cc1	TEAD-YAP inh 49.1
COc1ccc(Cn2c(SCc3cc(=O)n4ccccc4n3)nc3ccsc3c2=O)cc1	none
O=C(/C=C/c1ccc(O)c(O)c1)OC(Cc1ccc(O)c(O)c1)C(=O)O (centres undefined)	MITF primary 88.5
O=C(Nc1cccc(Cl)c1)c1cc(S(=O)(=O)N2CCc3ccccc3C2)ccc1F	none
COc1ccc(Oc2ncnc3c2cnn3-c2ccccc2)cc1	none
CNC(=O)c1c(NC(=O)c2ccccc2)sc2c1CCC(C(C)(C)C)C2 (centres undefined)	none
CC(C)[C@H](NC(=O)c1ccccc1F)C(=O)Nc1ccc2c(c1)OCO2	none
COc1ccc(-c2cc3c(nn2)Nc2ccccc2S3)cc1	TEAD-YAP inh 86
Cc1ccc(-n2c(C)cc(/C=C3/C(=N)N4C=CSC4=NC3=O)c2C)c(C)c1	TEAD-YAP inh 64
CCN1C=CC(=C2C(=O)c3ccccc3C2=O)C=C1	TEAD-YAP inh 95
CCN1/C(=C/c2sc3ccccc3[n+]2CCO)Sc2ccccc21	TEAD-YAP inh 38.4
O=C(COc1ccccc1)Nc1ccc(N2CCC(NCc3ccon3)CC2)cc1	none
Cc1cc(/C=c2\sc3nc4ccccc4n3c2=O)c(C)n1-c1ccc(F)cc1	TEAD-YAP inh 32
O=C(CNc1ccc(I)cc1)N/N=C/c1ccccc1O	none
CC(=O)c1cccc(NC(=O)/C(=C/c2ccco2)NC(=O)c2ccco2)c1	none
O=c1oc2c(ccc3c(O)cccc32)c2c1CCCC2	TEAD-YAP inh 45
Cc1nc(C)c(-c2csc(Nc3cccc(O)c3)n2)s1	TEAD-YAP inh 35
Cc1ccccc1C(=O)OCC(=O)c1cc(C)n(Cc2ccco2)c1C	TEAD-YAP inh 69
CCCN(CCC)S(=O)(=O)c1ccc(C(=O)Nc2nc3c(ccc4ccccc43)s2)cc1	none
CCCC1N=C(c2cccc(OC)c2)CC(c2cc(Br)ccc2O)N1 (centres undefined)	TEAD-YAP inh 39
O=C1CCCN1CCn1cnc2c(NCCOc3ccccc3)nc(Nc3ccc(-n4ccnc4)cc3)nc21	none
CCOc1ccc(NC(=O)C2=C(C)NC(=O)NC2c2ccc(C)cc2)cc1 (centres undefined)	TEAD-YAP inh 33
COCCCN(C(=O)CCl)c1c(N)n(Cc2ccccc2)c(=O)[nH]c1=O	none
COc1ccc(CNC(=S)NC(C)C)cc1OC	none
N#Cc1c(NC(=O)CSc2ncn[nH]2)sc2c1CCCC2	TEAD-YAP inh 49
